Measurements from PubChem BioAssay (EPA / NIEHS).
Calls of active or inactive are those of the source. Rule for the calls: active = hit-call score of the fitted dose curve at least 0.9, where 1 is the maximum; inactive = score below 0.9.

Assay: ATG_AP_2_CIS: Attagene CIS-FACTORIAL HepG2 Assay for human Activator Protein 2 (AP-2) (AID 2282932)
Settings: HepG2 AP-2 cis-reporter, Attagene transcription factor profiling; actives raise or lower the signal
Protocol: ATG_CIS is a cell-based, multiplexed-readout assay that uses HepG2, a human liver cell line, with measurements taken at 24 hours after chemical dosing in a 24-well plate.ATG_AP_2_CIS is one of 52 assay component(s) measured or calculated from the ATG_CIS assay. It is designed to make measurements of mRNA induction, a form of inducible reporter, as detected with fluorescence intensity signals by Reverse transcription polymerase chain reaction (RT-PCR) and Capillary electrophoresis technology.Data from the assay component ATG_AP_2_CIS was analyzed into 1 assay endpoint. This assay endpoint, ATG_AP_2_CIS, was analyzed with bidirectional fitting relative to DMSO as the negative control and baseline of activity. Using a type of inducible reporter, measures of mRNA for gain or loss-of-signal activity can be used to understand the reporter gene at the transcription factor-level as they relate to the gene TFAP2A and TFAP2B and TFAP2D. Furthermore, this assay endpoint can be referred to as a primary readout, because this assay has produced multiple assay endpoints where this one serves a reporter gene function. To generalize the intended target to other relatable targets, this assay endpoint is annotated to the dna binding intended target family, where the subfamily is basic helix-turn-helix leucine zipper.
Human liver HepG2 cells are transiently transfected with multiple reporter transcription units (MRTUs) in 6-well plates using FuGene 6 reagent (Roche; 3 ml FuGene/1 mg DNA). The MRTU constructs are regulated by a cis-regulating element (promoter). […] A major difference between the CIS and TRANS system is that in CIS activities of endogenous TFs are measured, whereas the TRANS assay evaluates changes in activities of exogenous, chimeric NR-Gal4 proteins. […] At the end of 24 hour incubation, total RNA was isolated using TriZol reagent (Invitrogen). The isolated RNA is then reverse-transcribed using oligo(dT) primer and Mo-MLV reverse transcriptase (Invitrogen) with DNAse I (Ambion) treatment for 30 min. The one-tenth of the produced cDNA was amplified by PCR using Taq DNA polymerase (Invitrogen) and two reporter sequence-specific primers. The PCR products were fluorescently labeled by primer extension with 6-arboxyfluorescein (6-FAM) 5'-labeled reporter sequence-specific primer (2 min at 95 C, 20 s at 68 C and 10 min at 72 C) and these products were digested with 5U of HpaI (New England Biolabs) for 2h at 37 C. The fragments were purified using Qiaquick PCR columns (Qiagen), analyzed on an ABI 3130xL genetic analyzer (Applied Biosystems) with peak positions identified by using a set of X-rhodamine (ROX)-labeled MapMarker1000 molecular weight standards (BioVentures). The raw capillary electrophoresis data was processed using Attagraph software (Attagene).

| SMILES | outcome | AC50 |
| --- | --- | --- |
| CCCCOCCOC(C)=O | inactive | – |
| COc1cc(-c2ccc(N)c(OC)c2)ccc1N | inactive | – |
| O=CC=O | inactive | – |
| OCc1ccco1 | inactive | – |
| Nc1cccc(Cl)c1 | inactive | – |
| CCOC(=O)CP(=O)(OCC)OCC | inactive | – |
| BrCCBr | inactive | – |
| CCCCCCCCCl | inactive | – |
| NC(=O)O | inactive | – |
| CCN1CCC2(CC1)COc1cc3c(cc12)N(C(=O)c1ccc(-c2ccc(-c4nnc(C)o4)cc2C)cc1)CC3 | inactive | – |
| CCCCC(CC)CO[N+](=O)[O-] (stereo not given) | inactive | – |
| Fc1ccc(C2(Cn3cncn3)OC2c2ccccc2Cl)cc1 (stereo not given) | inactive | – |
| CC1CN1P(=O)(N1CC1C)N1CC1C (stereo not given) | inactive | – |
| C=CCc1ccc(OC)cc1 | inactive | – |
| O=P(O)(O)CN(CP(=O)(O)O)CP(=O)(O)O | inactive | – |
| CC(C)C1CCC(Cc2ccc(Cl)cc2)C1(O)Cn1cncn1 (stereo not given) | inactive | – |
| CCC(=O)C(CC(C)N(C)C)(c1ccccc1)c1ccccc1 (stereo not given) | inactive | – |
| Cn1sc(Cl)cc1=O | inactive | – |
| NNC(=S)NN | inactive | – |
| O=S(=O)(c1ccc(Cl)cc1)c1ccc(Cl)cc1 | inactive | – |

| SMILES | outcome | AC50 |
| --- | --- | --- |
| O=C(O)C(F)(F)C(F)(F)C(F)(F)C(F)(F)C(F)(F)C(F)(F)F | inactive | – |
| CC(C)(OO)c1ccccc1 | inactive | – |
| CC(=O)c1cc(C(C)(C)C)cc2c1CCC2(C)C | – | 161 µM (active) |
| NC(=S)Nc1ccccc1 | inactive | – |
| CCN(CC)C(=O)Cl | inactive | – |
| CC(C)(c1ccccc1)c1ccc(O)c(C(C)(C)c2ccccc2)c1 | inactive | – |
| N#Cc1ccccn1 | inactive | – |
| CCOP(=S)(OCC)Oc1nc(Cl)c(Cl)cc1Cl | inactive | – |
| CC(C)(C)c1cc(O)ccc1O | inactive | – |
| CCCCCCCCSC(=O)Oc1cc(Cl)nnc1-c1ccccc1 | inactive | – |
| ClCCBr | inactive | – |
| O=C/C=C/c1ccccc1 | inactive | – |
| Oc1ccc(-c2ccccc2)cc1 | – | 26.8 µM (active) |
| N#CCc1ccc(Cl)cc1 | inactive | – |
| CN(CCCC(=O)c1cccnc1)N=O | inactive | – |
| Nc1ccc(-c2ccc(N)c(Cl)c2)cc1Cl | inactive | – |
| CCOP(=O)(CN(CCO)CCO)OCC | inactive | – |
| N#CCCO | inactive | – |
| N#CN=C(N)N | inactive | – |
| C=C(C)C(=O)[O][Sn]([CH2]CCC)([CH2]CCC)[CH2]CCC | – | 0.412 µM (active) |
